Experimental data: PubChem BioAssay (NCI)
The panel holds about 83,000 compounds, 20% with a hit somewhere; the sample as a whole holds those more often.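 Step 1: grow cells in 96-well plates. Step 2: add test compound at a single concentration. Step 3: incubate 48 h. Step 4: record percent growth.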 Unmarked numbers belong to inactive results. Active and inactive are the calls of the source. The calls were made as follows: active = growth percent below 10; inactive = the rest.

Experiments:
Assay in all cases: NCI-60 one-dose screen, 48 h (100 = growth as untreated, 0 = no growth, -100 = all killed)
Conditions in all cases: 10 µM unless noted
[1] = test system: SR leukemia
[2] = test system: RPMI-8226 leukemia
[3] = test system: OVCAR-8 ovarian
[4] = test system: OVCAR-5 ovarian
[5] = test system: OVCAR-4 ovarian
[6] = test system: SK-OV-3 ovarian
[7] = test system: IGROV1 ovarian
[8] = test system: OVCAR-3 ovarian
[9] = test system: HS 578T breast
[10] = test system: NCI/ADR-RES ovarian
[11] = test system: T-47D breast
[12] = test system: BT-549 breast
[13] = test system: MDA-MB-435 melanoma
[14] = test system: MCF7 breast
[15] = test system: HCT-116 colon
[16] = test system: HCC-2998 colon
[17] = test system: KM12 colon
[18] = test system: SW-620 colon

Row | Structure (SMILES) | growth [1] | growth [2] | growth [3] | growth [4] | growth [5] | growth [6] | growth [7] | growth [8] | growth [9] | growth [10] | growth [11] | growth [12] | growth [13] | growth [14] | growth [15] | growth [16] | growth [17] | growth [18]
1 | NS(=O)(=O)c1ccc(CCN2C(=O)/C(=C\c3ccc(Cl)cc3)C=C2c2ccc(Oc3ccccc3)cc2)cc1 | 45.9% | 60.4% | 71.4% | 76.7% | 87.5% | 93% | 78.8% | 81.3% | 98.8% | 78.3% | 66.7% | 92.2% | 78.8% | 39.3% | 65% | 89% | 62.4% | 
2 | CCOC(=O)c1noc2c1CCc1c-2cn(Cc2ccc(OC)cc2)c1-c1cc(OC)c(OC)c(OC)c1 | 17.8% | 24.7% | 32.6% | 71.2% | 63.2% | 65.3% | 33.2% | 3.47% (active) | 8.37% (active) | 21.9% | 40.9% | 19.6% | -28.1% (active) | 18% | 8.2% (active) | 39.6% | 21.3% | 22.9%
3 | CC(C)(C)C(=O)Nc1nc2c(s1)CCc1ccn(S(=O)(=O)c3ccccc3)c1-2 | 83.1% | 78.6% | 100% | 97.7% | 95.2% | 96.1% | 97.3% | 95.3% | 98.6% | 85.7% | 66.6% | 94.5% | 108% | 85.9% | 78.7% |  | 89.8% | 101%
4 | Nc1ncnc2c1c(-c1ccc(Oc3ccccc3)cc1)nn2C[C@@H]1SSC[C@H]1O | 4.41% (active) | 50.9% | 33.3% | 80.8% | 50.2% | -8.06% (active) | -10.3% (active) | 18.3% | 16.9% | 48.3% | 3.82% (active) | 57.9% | 8.48% (active) | 11.4% | 46.4% |  | 34.8% | 90.4%
5 | COc1cc(C(=O)C[n+]2ccccc2)ccc1OC(C)=O | 109% | 97.9% | 102% | 105% | 96.8% | 97.5% | 107% | 106% | 95.1% | 111% | 103% | 94.5% | 99.8% | 95.6% | 87.6% | 105% | 102% | 
6 | Cc1ccc(Cn2cc(COc3ccc4c5ccnc(C)c5n(CCCc5ccccc5)c4c3)nn2)cc1 | 81.9% | 64.2% | 94.2% | 103% | 96% | 96.9% | 87.5% | 92.6% | 89.8% | 76.4% | 89.9% | 90.1% | 106% | 86.2% | 60% |  | 97.9% | 89.5%
7 | COc1ccc(OC)c(NCC(=O)n2nc(/C=C\c3ccc(O)c(OC)c3)cc2/C=C\c2ccc(O)c(OC)c2)c1 | 0.623% (active) | -8.66% (active) | 7.25% (active) | 25.3% | 39.2% | -3.5% (active) | 11.6% | 12% | 22.2% | 20.4% | 15.5% | 17.1% | 5.88% (active) |  |  | 18% | 11.1% | 9.13% (active)
8 | C=CCn1c(SCC(=O)Nc2ccc(/C(C)=N\O)cc2)nnc1-c1cc(-c2ccc(OC)cc2)nc2ccccc12 | 33.8% | 17.3% | 15.3% | 79.4% | 53% | 52.8% | 11.1% | 37% | 46% | 13.7% | -4.63% (active) | 35.6% | 46.1% |  |  | 45.8% | 29% | 39.4%
9 | COC(=O)CCCNS(=O)(=O)c1cc(C(=O)Nc2ccc(NC(=O)c3cc(S(=O)(=O)NCCCC(=O)OC)c(O)c(O)c3O)cc2)c(O)c(O)c1O | 70.4% | 96% | 73.6% | 107% | 98.3% | 83.8% | 100% | 102% | 100% | 94.2% | 97.2% | 99.4% | 1.35% (active) | 73.7% | 76.9% | 93.4% | 96% | 95.8%
10 | COc1ccccc1S(=O)(=O)Nc1ccc2c3c(cc(-c4cnn(C5CC5)c4)nc13)C(=O)N2C | 51.3% | 10% | 70.1% | 72.6% | 62.2% | 55.8% | 59.2% | 69.8% | 55.9% | 59% | 69.9% | 90% | 52.4% | 29.6% | 60% | 75.4% | 56.3% | 68.5%
11 | CCCCOc1c(N)cc(Cl)cc1C(=O)OCCN(CC)CC | 79.5% | 100% | 90.8% | 113% | 118% | 94.5% | 107% | 108% | 99.7% | 107% | 99.8% | 76.5% | 111% | 93.3% | 80.3% | 109% | 104% | 99.2%
12 | CC(=O)c1cc2c(N)c(C(=O)Nc3cccc(Cl)c3)sc2nc1C | 66.1% | 76.7% | 83.5% | 113% | 84.3% | 51.3% | 92.3% | 92.8% | 83.2% | 79.5% | 83.6% | 75.5% | 2.38% (active) | 74% | 102% |  | 84.1% | 98.2%
13 | C#C[C@@]1(O)[C@@H](CO)O[C@@H](n2cc(C(F)(F)F)c3c(N)ncnc32)[C@@H]1O | -6.19% (active) | -33.6% (active) | 2.43% (active) | 14.1% | 15.8% | -7.5% (active) | 2.75% (active) | -2.07% (active) | -15.6% (active) | 6.08% (active) | -19.3% (active) | -12.1% (active) | 14.7% | 1.74% (active) | 4.15% (active) | 3.76% (active) | 6.52% (active) | 4.55% (active)
14 | COc1ccc(-c2cc3ccc(N(C)C)cc3nc2N)c(F)c1 | 12.9% | -19.7% (active) | 26.3% | 69.6% | 42.2% | 46.8% | 54.3% | 34.6% | 62.8% | 26% | 24.3% | 18.8% | 13.9% | 14.7% | 19.3% | 51.8% | 35% | 42.5%
15 | C[C@]12O[C@H]1[C@H](O)c1c(cc(O)c3c1C(=O)c1cccc(O)c1-3)C2=O | 93.6% | 93.6% | 98.1% | 106% | 92.4% | 97.9% | 102% | 106% | 93.9% | 107% | 100% | 95.5% | 104% | 97.9% | 93.4% |  | 103% | 113%
16 | COc1ccc(Cl)cc1NC(=O)c1cc2c([nH]1)-c1nc(N)sc1CCC2 | 79.4% | 108% | 101% | 103% | 111% | 98.4% | 106% | 106% | 108% | 92.7% | 88.2% | 102% | 103% | 98.9% | 110% | 109% | 97.3% | 
17 | C=C1C(=O)O[C@H]2[C@H]1CC/C(COC(=O)CCCC(=O)OC/C1=C/CC[C@@]3(C)O[C@H]3[C@H]3OC(=O)C(=C)[C@@H]3CC1)=C\CC[C@@]1(C)O[C@@H]21 | 0.324% (active) | -9.1% (active) | -9.93% (active) | 2.2% (active) | 49.2% | 74.5% | 13.4% | -46.6% (active) | 47.1% | 83.1% | 14.9% | -4.94% (active) | 4.28% (active) | 8.68% (active) | -53% (active) | 64.9% | 26% | -35.9% (active)
